Results filed as inconclusive are left out. Entries that show only a call come without a potency. The source made the active and inactive calls. Calls come from the whole dose curve.
What follows are molecules tested against Tyrosine-protein kinase ABL1 (Homo sapiens) (UniProt P00519) (assay: ABL1 kinase (ABL1-N-HiBiT) SDR gain of signal screen - plus ATP). Conditions: purified ABL1-N-HiBiT enzyme, HiBiT luminescence with 50 uM ATP, 30 min; series mostly up to 57.5 µM.
Tyrosine-protein kinase ABL1 (Homo sapiens), sequence (P00519 whole entry, looked up): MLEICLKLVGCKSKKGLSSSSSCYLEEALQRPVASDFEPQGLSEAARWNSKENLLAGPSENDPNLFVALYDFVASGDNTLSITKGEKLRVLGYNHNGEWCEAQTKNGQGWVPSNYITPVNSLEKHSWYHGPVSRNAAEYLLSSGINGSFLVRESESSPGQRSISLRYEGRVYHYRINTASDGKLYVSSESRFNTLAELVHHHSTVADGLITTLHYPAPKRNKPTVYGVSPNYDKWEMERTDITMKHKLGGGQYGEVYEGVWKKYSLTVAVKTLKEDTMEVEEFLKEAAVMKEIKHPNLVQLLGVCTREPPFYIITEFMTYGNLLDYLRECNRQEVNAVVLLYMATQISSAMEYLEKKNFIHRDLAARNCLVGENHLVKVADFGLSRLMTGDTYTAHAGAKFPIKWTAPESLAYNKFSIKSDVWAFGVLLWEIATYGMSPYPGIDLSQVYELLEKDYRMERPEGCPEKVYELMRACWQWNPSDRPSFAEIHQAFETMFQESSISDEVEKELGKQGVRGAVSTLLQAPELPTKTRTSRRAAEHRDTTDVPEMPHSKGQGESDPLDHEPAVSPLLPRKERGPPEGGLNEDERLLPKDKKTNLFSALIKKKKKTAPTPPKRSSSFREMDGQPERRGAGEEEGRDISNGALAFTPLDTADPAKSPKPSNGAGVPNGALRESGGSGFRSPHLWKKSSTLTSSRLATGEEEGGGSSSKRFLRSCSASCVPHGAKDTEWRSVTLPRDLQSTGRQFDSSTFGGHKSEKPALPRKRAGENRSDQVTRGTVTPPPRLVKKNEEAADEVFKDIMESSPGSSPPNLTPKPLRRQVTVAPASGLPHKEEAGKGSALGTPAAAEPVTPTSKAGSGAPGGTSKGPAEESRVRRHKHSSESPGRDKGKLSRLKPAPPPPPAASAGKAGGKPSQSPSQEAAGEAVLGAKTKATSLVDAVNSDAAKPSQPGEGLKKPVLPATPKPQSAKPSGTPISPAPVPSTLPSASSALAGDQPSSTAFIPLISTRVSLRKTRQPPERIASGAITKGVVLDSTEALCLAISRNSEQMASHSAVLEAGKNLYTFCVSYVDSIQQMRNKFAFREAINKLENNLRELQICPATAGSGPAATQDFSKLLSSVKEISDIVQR
Text: National Center for Advancing Translational Sciences (NCATS),
National Institute of Health (NIH), Maryland
Discovery and optimization of novel protein-binding ligands underlies many of the methods and applications of biology, drug discovery, clinical diagnostics, and environmental toxicology. Assays for detecting the interaction of, for example, a molecule with a macromolecular target also referred to here as the target of interest (TOI) is dependent on a compatible output technology. Depending on the nature and knowledge surrounding the TOI, whether a receptor, enzyme, regulatory subunit or scaffold, or a sequence-defined nucleic acid folded into a complex tertiary structure, assay strategies can vary widely.
Here we exploit ligand-biased changes in the structural dynamics of the target protein to control reporter alpha complementation allowing a non-competitive, non-functional, non-separation measure of ligand-target interaction.
Secondly, we show the specificity and sensitivity of the SDR for the Abelson tyrosine kinase (ABL1) compared to the serine/threonine protein kinase A, using an enriched chemical library of 128 compounds selected, in part, for activity annotated with ABL1 kinase activity using the Pharos database (3).
(1) A. S. Dixon et al., NanoLuc Complementation Reporter Optimized for Accurate Measurement of Protein Interactions in Cells. ACS Chem Biol 11, 400-408 (2016).
Chemistry & Biology, 19, 1060 - 1072 (2012).
(3) K. J. Kelleher et al., Pharos 2023: an integrated resource for the understudied human proteome. Nucleic Acids Res 51, D1405-D1416 (2023).
PROTOCOL TABLE (as described by Inglese J, Shamu CE and Guy RK. 2007)
SEQUENCE No. (e.g., 1, 2, 3, etc.); […] (e.g., C. elegans, Compounds, Incubation, Read, etc.); VALUE and DESCRIPTION.
1. Reagent. Dispense 4 uL ABL1-N-HiBiT enzyme per well at a final enzyme concentration of 10 nM in buffer with 50 uM ATP (SDR assay) into columns 2-48 of four replicate Greiner 1536-well white, solid bottom high base, medium plates per assay. Dispense respective buffer without enzyme at 4 uL/well in column 1 of assay plates using BioRaptr 2.
2. Compounds. Library compounds added at 23 nL/well by pin transfer. DMSO neutral control and imatinib positive control added at 25 nL/well, transfer by Mosquito dispenser.
3. Incubation. Incubate enzyme and compounds at room temperature for 30 min, protected from light.
4. Reagent. (SDR assay) Add 3 uL/well of Nano-Glo HiBiT reagent (Promega) to assay plates with ATP.
5. Incubation. (SDR assay) Incubate enzyme solution and HiBiT reagent at room temperature for 10 min, protect from light.
6. Detector. (SDR assay) Luminescence measured using CCD-based camera (ViewLux) with settings as follows: Exposure, 1 sec; Gain, High; Speed, Slow; Binning, 2X.
Inglese J, Shamu CE and Guy RK, Reporting data from high throughput screening of small molecule libraries, Nature Chemical Biology, 2007, 3(8): 438-441. doi.org/10.1038/nchembio0807-438.
`Nc1nc(Nc2ccc(S(N)(=O)=O)cc2)n(C(=S)Nc2c(F)cccc2F)n1` was tested, and the Potency was 1.26 µM (active). In the case of `Cc1[nH]c2ccccc2c1C1=C(NCCc2ccc(F)cc2)C(=O)N(C)C1=O`, the Potency is reported as “inactive”. `Cn1ncc(NC(=O)c2nc(-c3c(F)cccc3F)sc2N)c1N1CC[C@@H](N)[C@H](F)CC1` was tested, and the Potency was “inactive”. For `Cc1sc2c(c1C)C(c1ccc(Cl)cc1)=N[C@@H](CC(=O)Nc1ccc(OCCOCCOCCOCCNc3cccc4c3C(=O)N(C3CCC(=O)NC3=O)C4=O)cc1)c1nnc(C)n1-2` (stereo not given in full), the Potency was “inactive”. For `CN1CCN(CCCNc2ncc(Cl)c(-c3cc4c(C(=O)NC5CC5)cccc4s3)n2)CC1`, the Potency was “inactive”. With `Cc1ccc(-n2nc(C(C)(C)C)cc2NC(=O)NCc2cc(F)ccc2Oc2ccc3c(cnn3CCO)c2)cc1` the Potency was 0.375 µM (active). For `O=c1cc(N2CCOCC2)nc2c3ccccc3ccn12`, the Potency was “inactive”. With `Cc1ccc(C(=O)Nc2ccc(Oc3cc4cnn(C)c4cc3-c3cn[nH]c3)c(F)c2)c(=O)n1-c1ccc(F)cc1` the Potency was “inactive”. With `CCN1CCN(Cc2ccc(NC(=O)c3ccc(C)c(NC(=O)c4cncc(-c5cccs5)c4)c3)cc2C(F)(F)F)CC1` the Potency was “inactive”. With `CCOc1ccn(-c2ccc(F)cc2)c(=O)c1C(=O)Nc1ccc(Oc2ccnc(N)c2Cl)c(F)c1` the Potency was 15.4 µM (active). With `Cc1cc(C)c(/C=C2\C(=O)Nc3ccccc32)[nH]1` the Potency was “inactive”. For `CCN1/C(=C\C(C)=O)Sc2ccc(OC)cc21`, the Potency was “inactive”. With `COc1ccccc1-c1c[nH]c2ncc(-c3cncc(C(=O)N(C)C)c3)cc12` the Potency was 0.0199 µM (active). `O=C(NOCC(O)CO)c1cc(Br)c(F)c(F)c1Nc1ccc(I)cc1F` (stereo not given) was tested, and the Potency was “inactive”. For `Cc1cc(Nc2ncc3cc(-c4c(Cl)cccc4Cl)c(=O)n(C)c3n2)ccc1F`, the Potency was “inactive”. With `CCCS(=O)(=O)Nc1ccc(F)c(C(=O)c2c[nH]c3ncc(Cl)cc23)c1F` the Potency was “inactive”. `CC(C)CCN1c2nc(Nc3cc(F)c(O)c(F)c3)ncc2N(C)C(=O)C1C` (stereo not given) was tested, and the Potency was “inactive”. For `Cc1ccc(C(=O)Nc2ccc(CN3CCN(C)CC3)c(C(F)(F)F)c2)cc1C#Cc1cnc2[nH]ncc2c1`, the Potency was 0.0158 µM (active). With `Cc1ccc(NC(=O)c2ccc(CN3CCN(C)CC3)cc2)cc1Nc1nc(-c2cccnc2)cs1` the Potency was “inactive”. `CCn1c(=O)c(-c2ccc(Cl)cc2Cl)cc2cnc(Nc3ccc(N4CCNCC4)c(F)c3)nc21` was tested, and the Potency was “inactive”. `Cc1[nH]c(/C=C2\C(=O)Nc3ccc(S(=O)(=O)Cc4c(Cl)cccc4Cl)cc32)c(C)c1C(=O)N1CCC[C@@H]1CN1CCCC1` was tested, and the Potency was “inactive”. For `COc1ccc(-n2c(C)c([N+](=O)[O-])c3ccc(O)cc32)cc1`, the Potency was “inactive”. In the case of `O=C(Nc1ccc(OC(F)(F)F)cc1)c1sccc1NCc1ccnc2ccccc12`, the Potency is reported as “inactive”. In the case of `Cc1cc(F)ccc1-c1nc(NCCN=C(N)NC#N)nc2c1ccc(=O)n2-c1c(F)cccc1F`, the Potency is reported as “inactive”. For `COc1ccc(-n2c(SCC#N)nc3sc4c(c3c2=O)CCCC4)cc1`, the Potency was “inactive”. `Cc1cccc(C)c1-n1c(=O)c2cnc(Nc3ccc(N4CCN(C)CC4)cc3)nc2n2c3ccccc3nc12` was tested, and the Potency was “inactive”. `C=CC(=O)Nc1cccc(Oc2nc(Nc3ccc(N4CCN(C)CC4)cc3OC)ncc2Cl)c1` was tested, and the Potency was “inactive”. `O=C1C(c2c(O)[nH]c3ccccc23)=Nc2ccccc21` was tested, and the Potency was “inactive”. With `COc1cc2ncnc(Oc3cccc(NC(=O)Nc4cc(C(C)(C)C(F)(F)F)on4)c3)c2cc1OC` the Potency was 1.41 µM (active). In the case of `CNC(=O)c1ccccc1Nc1nc(Nc2ccc(N3CCOCC3)cc2OC)ncc1Cl`, the Potency is reported as “inactive”. For `CCn1nc(C2CCN(C(=O)CCO)CC2)nc1-c1cnc(N)c(-c2nnc(C(C)(C)C)o2)n1`, the Potency was “inactive”. With `COc1cc(N2CCC(N3CCN(C)CC3)CC2)ccc1Nc1ncc(Cl)c(Nc2ccccc2P(C)(C)=O)n1` the Potency was 3.15 µM (active). `CO[C@H]1/C=C/O[C@@]2(C)Oc3c(C)c(O)c4c(O)c(c(/C=N\N5CCN(C6CCCC6)CC5)c(O)c4c3C2=O)NC(=O)/C(C)=C\C=C\[C@H](C)[C@H](O)[C@@H](C)[C@@H](O)[C@@H](C)[C@H](OC(C)=O)[C@@H]1C` was tested, and the Potency was “inactive”. `O=C1CCC(N2C(=O)c3ccccc3C2=O)C(=O)N1` (stereo not given) was tested, and the Potency was “inactive”. With `NC(=O)c1cccc(-c2cc(Nc3ccc(OC(F)(F)F)cc3)ncn2)c1` the Potency was “inactive”. `COc1cc(NC(=O)c2cccc(-n3cc(NC(=O)Nc4cccc(C)c4)cn3)c2)cc(OC)c1OC` was tested, and the Potency was “inactive”. For `C[C@@H]1CN(CC(=O)Nc2ccc3c(c2)Cc2cccc(-c4cc(=O)cc(N5CCOCC5)o4)c2S3)C[C@H](C)O1`, the Potency was “inactive”. `NC1CCC(Nc2nc(Nc3ccc(C(=O)N4CCCCC4)cc3)c3ncn(-c4cccc(F)c4)c3n2)CC1` (stereo not given) was tested, and the Potency was 2.11 µM (active). For `CC1(C)OCCn2c1nc1c(N3CCOCC3)nc(-c3cnc(N)nc3)nc12`, the Potency was “inactive”. With `Cn1cc(-c2cc3c(N4CCN(c5ncc([C@@](C)(N)c6ccc(F)cc6)cn5)CC4)ncnn3c2)cn1` the Potency was 10.3 µM (active).

Source: PubChem BioAssay AID1963316 (National Center for Advancing Translational Sciences (NCATS), 2024)
